According to PubChem BioAssay AID1835 (Johns Hopkins Ion Channel Center, 2009):
About 750 (31%) of roughly 2,400 compounds were called active.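 How the source made its calls: active means median signal gain over dofetilide-blocked control wells reaching their mean plus 3 SD, so readout 1 at least 0; inactive means the rest.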 Some of the results follow.

molecular target: Voltage-gated inwardly rectifying potassium channel KCNH2 (Homo sapiens) (UniProt Q12809); assay: modulators restoring hERG flux under dofetilide – cell-based, thallium flux, duplicate retest, dofetilide IC70, confirmation (AID 1835); conditions: hERG cell line, FluxOR thallium flux, dofetilide-blocked; at 10 µM; active compounds read high
Sequence (Q12809 whole entry, looked up): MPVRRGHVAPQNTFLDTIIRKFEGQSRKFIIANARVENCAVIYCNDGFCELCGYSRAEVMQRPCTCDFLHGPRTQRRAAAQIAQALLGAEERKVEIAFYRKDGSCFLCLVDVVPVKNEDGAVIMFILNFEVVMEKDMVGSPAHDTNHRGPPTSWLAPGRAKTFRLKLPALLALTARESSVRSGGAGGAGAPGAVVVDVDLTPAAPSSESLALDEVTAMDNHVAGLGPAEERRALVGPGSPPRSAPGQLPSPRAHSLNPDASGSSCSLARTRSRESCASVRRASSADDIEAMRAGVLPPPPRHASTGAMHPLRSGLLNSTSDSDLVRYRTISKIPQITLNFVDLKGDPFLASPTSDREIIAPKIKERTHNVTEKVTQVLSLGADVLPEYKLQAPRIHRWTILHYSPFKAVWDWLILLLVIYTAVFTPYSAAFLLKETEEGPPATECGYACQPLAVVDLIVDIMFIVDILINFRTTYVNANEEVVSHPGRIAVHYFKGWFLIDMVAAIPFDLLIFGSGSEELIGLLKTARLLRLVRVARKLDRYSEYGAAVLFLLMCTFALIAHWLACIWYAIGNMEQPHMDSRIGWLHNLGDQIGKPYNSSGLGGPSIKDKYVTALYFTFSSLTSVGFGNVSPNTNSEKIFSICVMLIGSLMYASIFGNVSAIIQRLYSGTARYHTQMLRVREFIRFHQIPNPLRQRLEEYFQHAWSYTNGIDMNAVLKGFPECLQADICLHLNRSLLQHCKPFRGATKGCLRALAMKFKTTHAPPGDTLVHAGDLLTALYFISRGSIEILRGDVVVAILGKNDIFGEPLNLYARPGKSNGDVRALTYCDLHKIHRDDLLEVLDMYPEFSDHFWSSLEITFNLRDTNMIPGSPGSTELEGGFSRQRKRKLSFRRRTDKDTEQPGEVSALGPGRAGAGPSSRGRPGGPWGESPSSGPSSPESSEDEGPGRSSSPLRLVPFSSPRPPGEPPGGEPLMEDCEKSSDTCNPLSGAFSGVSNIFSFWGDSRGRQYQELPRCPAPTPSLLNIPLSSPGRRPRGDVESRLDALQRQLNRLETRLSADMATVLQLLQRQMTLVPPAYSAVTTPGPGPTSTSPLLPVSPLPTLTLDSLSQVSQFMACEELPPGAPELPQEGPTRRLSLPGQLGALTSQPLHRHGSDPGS

Structure (SMILES)	activity increase over dofetilide control, less the hit threshold
CC(NC(=O)CCCn1cc([N+](=O)[O-])cn1)c1ccccc1 (centres undefined)	-14% (inactive)
CCOc1ccc(N)c(SSc2cc(OCC)ccc2N)c1	-43% (inactive)
COc1ccccc1C(=O)NNC(=S)NC(=O)c1sc2ccccc2c1Cl	43% (active)
c1ccc2c(c1)c1ccccc1n1c(-c3ccc4c(c3)OCO4)nnc21	1% (active)
O=C(NC(=S)Nc1cccnc1)c1cc2ccccc2o1	21% (active)
CCCCNC(=O)COC(=O)c1ccc(NC(C)=O)cc1	-18% (inactive)
Cc1ccc(C)c(OCc2cc(C(=O)N3CCNC(=O)C3)no2)c1	-7% (inactive)
O=[N+]([O-])c1cccc(/C=C/c2nc(C=Nc3ccccc3)c(O)o2)c1	-13% (inactive)
CCC1(CC)Cc2ccccc2-c2[nH]c(=S)[nH]c(=O)c21	-6% (inactive)
CN1C(=O)c2ccc(C(=O)NCc3ccccc3)cc2C1=O	-16% (inactive)
CCOc1ccc2[nH]cc(S(=O)(=O)c3ccc(F)cc3)c(=O)c2c1	-19% (inactive)
C/C(=N\NC(=O)COc1ccc(C)cc1C(C)C)c1ccc(-n2ccnc2)cc1	6% (active)
COc1cccc(OC)c1OCCOCCN1CCN(C)CC1	-17% (inactive)
O=C(O)c1cc(/C=N\O)ccc1OCc1ccccc1	-9% (inactive)
CC(C)C1Cc2c(sc3[nH]c(=S)n(Cc4ccccc4)c(=O)c23)CO1 (centres undefined)	16% (active)
CCOc1ccc(-c2cccc(NC(=O)c3ccc(Br)o3)c2)nn1	-26% (inactive)
Cc1cc(=O)oc(C)c1C(=O)NCCC(C)C	-17% (inactive)
Cc1ccc(C(C)NC(=O)c2cccs2)cc1C (centres undefined)	-21% (inactive)
O=C(N/N=C/c1ccccn1)c1sc2ccccc2c1Cl	-27% (inactive)
Cc1cc(F)c(F)c(C(=O)N2CCOCC2)c1	-17% (inactive)
Cn1c(=O)c2c(nc(Cl)n2CC(=O)N2CCCCC2)n(C)c1=O	-11% (inactive)
O=C(NC(=S)N1CCN(c2ccccc2)CC1)c1ccccc1	16% (active)
O=C1CCN(S(=O)(=O)c2ccc(Cl)cc2)CCN1	-25% (inactive)
Cc1ccc(-n2nc(C)c3c2OC(N)=C(C#N)C3c2ccoc2)cc1 (centres undefined)	-19% (inactive)
COCCNC(=O)C(c1ccc(C)o1)N(Cc1ccc(OC)cc1)C(=O)Cn1nnc2ccccc21 (centres undefined)	4% (active)

Structure (SMILES)	activity increase over dofetilide control, less the hit threshold
C/C(=N\NC(=O)c1ccc(Cl)cc1)c1ccc(Br)s1	-11% (inactive)
CCOc1ccc(C(C)NC(=S)NC2CCCCC2)cc1 (centres undefined)	-9% (inactive)
O=C(CNC(=O)c1ccccc1)NCc1ccc(Cl)cc1	-8% (inactive)
Cc1ccc(S(=O)(=O)N2CCOCC2)cc1NC(=O)COC(=O)c1cccnc1Cl	-15% (inactive)
CCOC(=O)c1cc2c(nc1NC(=S)NCc1ccccc1)CCCC2	-1% (inactive)
Cc1cc(Cl)ccc1OC(C)C(=O)NCCc1ccc2c(c1)OCCO2 (centres undefined)	-16% (inactive)
O=S(=O)(c1ccc(F)c(F)c1)N1CCN(c2ncccn2)CC1	-9% (inactive)
COCCn1nnnc1C(c1ccc(C(F)(F)F)cc1)N1CCOCC1 (centres undefined)	-20% (inactive)
CCC1(c2ccc(Cl)cc2)NC(=S)N(c2ccc(C)cc2)N1 (centres undefined)	66% (active)
COc1ccc(-c2csc(NC(=S)NC(=O)c3cccs3)n2)cc1Br	6% (active)
O=c1c(-c2cccc3ccccc23)[n+]([O-])c2ccccc2n1O	9% (active)
Cc1cc(-c2cccc(Br)c2)c(C#N)c(N)n1	-15% (inactive)
O=C(CS(=O)(=O)Cc1ccccc1)Nc1ccc(Cl)cn1	-11% (inactive)
COc1ccc(C(=O)NC(=S)N(Cc2ccccc2)Cc2ccccc2)cc1	43% (active)
Cc1cc(OCCN2CCCCCC2)ccc1[N+](=O)[O-]	-3% (inactive)
Cn1c(O)c(N=NC(=S)Nc2ccccc2F)c2cc(S(=O)(=O)N3CCOCC3)ccc21	-22% (inactive)
Cc1cc(C(=O)NNC(=O)c2cccs2)nn1C(C)(C)C	-1% (inactive)
S=c1nc[nH]c2c1sc1nc(N3CCOCC3)c3c(c12)CCCC3	58% (active)
CCC(=O)N(CC)c1nc(-c2ccc(OC)cc2)cs1	17% (active)
Cn1c(=O)c(-c2cc(=O)[nH][nH]2)c(O)c2ccccc21	2% (active)
O=C(Nc1ccc(Cl)c(Cl)c1)Nc1nnc(CSc2ccccc2)s1	-10% (inactive)
C/C(=N\Nc1nc2ccccc2nc1C)c1ccccc1O	10% (active)
CCc1nccn1S(=O)(=O)c1ccc2ccc(C)cc2c1	-15% (inactive)
CCc1noc(C)c1C(=O)N1CCCC(N2CCN(c3ccccc3F)CC2)C1 (centres undefined)	-1% (inactive)
